Pf growth 96h: inhibits malaria parasite growth, 96 h; P. falciparum luciferase reporter growth, 96 h; Potency, µM (top dose mostly 28.7 µM), usual class: inhibitors; 320,000 tested, 6.9% active
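Parasite growth measured via integrated firefly luciferase reporter in P. falciparum. Infected erythrocytes at 2% hematocrit, 0.05% parasitemia final were treated 96 hours at 37 C under 5% CO2, and luminescence was read.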
Cycloheximide cs: counter-screen hit for Shiga toxin inhibitors, cycloheximide; cell reporter, cycloheximide protein synthesis inhibition counterscreen; max response, %; 300,000 tested, 12% active; in the data active = max response mostly above about 13%, no sharp cut-off; inactive = mostly below about 14%; also: read at 38.3 µM for the half of the compounds with a filed dose
HCV inhibitor: HCV inhibition. Huh7.5.1 HCVcc-Cre infection, luciferase reporter, 44 h. Potency, µM (titrated, usually from 41.8 µM), most hits filed as inhibitors. 340,000 tested, 3.4% active
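HCVcc-Cre virus at an moi near 0.5 was added right after compound to cells cultured 4 h from seeding (1,000 cells/well). Luciferase activity was determined 44 h later, 15 min after substrate addition at RT.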
HCMV inh: human cytomegalovirus inhibition. HFF cells, HCMV-luciferase reporter, 72 h; active compounds read low. 410,000 tested, 4.5% active. activity change, negative = inhibition, % at 57.5 µM; in the data active = activity change below about -60%; inconclusive = no clear call, values can overlap the other calls; inactive = above about -39%
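HFF cells seeded 16 h at 37C, treated with compounds, infected with luciferase-reporter HCMV at MOI 1 PFU/cell; luciferase read at 72 h post infection, normalized to buffer-only and Salinomycin controls.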
Shiga inhibitor: inhibitors of Shiga toxin in Vero cells; 290,000 tested, 9.2% active; AID 2315; Vero cells, Shiga toxin protein synthesis inhibition reporter; inhibition, % at 38.7 µM; in the data active = inhibition mostly above about 28%, no sharp cut-off; inactive = mostly below about 43%
Pf growth 48h: inhibits P. falciparum growth in the first generation, 48 h; P. falciparum luciferase growth in erythrocytes, 48 h; Potency, µM (titrated, usually from 28.7 µM), usual class: inhibitors; 310,000 tested, 5.9% active
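First compound was added to culture medium, then infected red cells at 0.1% parasitemia and 2% hematocrit (final). After incubation at 37 C under 5% CO2, luciferase detection reagent was dispensed and light output recorded.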
A number is an active result; 0 = inactive; ? = inconclusive; - = no result given; + = active, no number; ! = not active in a repeat. This is a sample that favours compounds with a hit; in the whole collection about 21% have one here. Unless noted, calls follow the shape of the dose curve; as a rule, active = well fitted inhibition curve with a large enough effect; inconclusive = small, poorly fitted or top-dose-only effect, or another doubt; inactive = no such curve, though single readings can be large or run the other way.

SMILES	Pf growth 96h	Cycloheximide cs	HCV inhibitor	HCMV inh	Shiga inhibitor	Pf growth 48h
Cc1cccc(NC(=O)c2cc(-c3cc(Cl)ccc3O)n[nH]2)c1	2.33µM	37.3	0	-	76.1	2.62µM
CC(=O)Nc1ccc(NC(=O)c2ccc(C)c(S(=O)(=O)Nc3cccc(C)c3)c2)cc1	0	0	13µM	0	0	12µM
O=C(COC(=O)c1cccc(Br)c1)NCCc1ccccc1	0	0	0	0	0	0
O=C(NNC(=O)C1CC1)Nc1ccc(Cl)cc1	0	0	0	0	0	0
O=C1C=CC(=O)C(CNc2ccc(C(=O)OCc3ccccc3)cc2)=C1	-	-	10µM	0	-	-
CCCS(=O)(=O)NC(=O)C1(C)CCCN(C(=O)c2c(C)noc2C)C1 (stereo not given)	-	-	-	0	-	-
Cc1nc(Nc2ccc(Br)cc2Br)c([N+](=O)[O-])c(=O)[nH]1	-	-	-	0	-	-
O=C(NCc1ccccc1)c1cccnc1	0	0	0	0	0	0
COc1ccc(S(=O)(=O)NC2CC2)cc1Cl	2.3µM	0	0	0	-	0
C[C@@H](c1ccccc1)N1C[C@@H](COCc2ccccc2)Oc2cc(N3CC[C@H](O)C3)ccc2S1(=O)=O	-	-	-	0	-	-
COc1cc2c(c(OC)c1OC)CCc1cnoc1-2	?	0	0	0	0	?
COc1cccc(/C=C/C(=O)N2CCN(c3n[nH]c(=O)[nH]c3=O)CC2)c1OC	0	0	0	?	0	0
CCOc1ccc(N2C(=O)Nc3ccc(Br)cc3C2(O)C(=O)NCCN(C)C)cc1 (stereo not given)	1.85µM	0	0	0	0	0
O=C(c1ccco1)N1CCN(C(=O)c2cc(-c3ccncc3)nc3ccc(Br)cc23)CC1	-	-	?	0	-	-
Cc1ccc2nsnc2c1NC(=O)c1cccc([N+](=O)[O-])c1	0	0	0	-	0	?
COC(=O)[C@]1(Cc2ccccc2)N[C@H](CN(C)C(C)=O)[C@@H]2C(=O)N(Cc3ccccc3)C(=O)[C@@H]21	-	-	0	0	-	-
Cc1cccc(C(=O)Nc2nnc(-c3ccc(C(C)(C)C)cc3)s2)c1	0	18.8	?	0	0	0
Cn1cc(/C=N/Nc2ccccc2)c2ccccc21	?	0	?	0	0	?
c1ccc(-c2onc(-c3ccco3)c2-c2ccc3[nH]ccc3c2)cc1	?	34	?	?	42	0
COc1cc(C)ccc1OCc1cc(C(=O)NCc2ccncc2)no1	0	59	0	0	107	0
C1CC(=NN=C2CCSCC2)CCS1	-	-	0	0	-	-
Cn1cc(CNCC2CCCO2)c(-c2ccc(Oc3ccccc3)cc2)n1 (stereo not given)	0	0	0	0	0	?
CCC(C(=O)OCC(=O)N1CCN(S(=O)(=O)c2ccc(C)cc2C)CC1)c1ccccc1 (stereo not given)	9.3µM	-	0	?	-	13µM
COC(=O)CCC(=O)OC1(C)C(=O)C=C2C=C(C3CC3)N(CC(C)C)C=C2C1=O (stereo not given)	1.9µM	0	-	-	0	2.9µM
COc1ccc2c(c1)Cc1sc(NC(=O)c3ccccc3)nc1-2	2.94µM	48.3	?	0	145.5	-
SMILES	Pf growth 96h	Cycloheximide cs	HCV inhibitor	HCMV inh	Shiga inhibitor	Pf growth 48h
C(=C\c1nnc2c3ccccc3ncn12)/c1ccccc1	0	51.4	?	?	60.7	0
O=C(O)/C=C/C(=O)Nc1ccc2c(c1)C(=O)c1ccccc1C2=O	0	62	0	0	135	0
COc1cc(OC)cc(C(=O)Oc2c(CN3CCOCC3)cc(Cl)c3cccnc23)c1	0.93µM	8.0	0	?	0	1.5µM
COc1cccc(N2CCN(C(=O)C3CCCN(S(=O)(=O)c4ccc5c(c4)oc(=O)n5C)C3)CC2)c1 (stereo not given)	0	0	13µM	-79!	0	?
O=C(COC(=O)c1c(F)cccc1Cl)NC(=O)Nc1ccc2c(c1)OCCO2	0	-	0	0	-	0
COc1cc(O)c(C(CC(=O)N2CCN(c3ccccc3)CC2)c2cc(OC)c(OC)c(OC)c2)c(OC)c1 (stereo not given)	10µM	0	0	0	0	12µM
Cc1cc(OC(C)C(=O)NCc2ccccn2)c2c(C)cc(=O)oc2c1 (stereo not given)	3.7µM	0	0	0	0	1.7µM
COC(=O)c1ccc(NC(=O)CN2CCN(c3ccccc3C)CC2)cc1	9.3µM	0	?	0	0	0
COc1cccc(Oc2coc3cc(OC(=O)N4CCOCC4)ccc3c2=O)c1	?	0	?	?	0	0
Cc1cc(N2CCOCC2)nc2ccc(NC(=O)CCC(=O)N3CCN(c4ccccc4F)CC3)cc12	0	22.0	22.4µM	0	0	0
COc1ccc(Cn2cc(CN3CC(N4CCSCC4)CS3(=O)=O)nn2)cc1 (stereo not given)	-	-	-	-100.5	-	-
CCOC(=O)/C(=C\c1cccc(O)c1)c1nc2sc(C)c(C)c2c(=O)[nH]1	?	0	0	-99	0	?
O=[N+]([O-])c1c(Nc2ccccc2O)ccc2nonc12	0	0	0	0	0	0
CC(C)(C)NC(=O)c1ccc2c(c1)N(CC(=O)N1CCCC1)C(=O)C(C)(C)O2	?	0	0	0	-	0
COC(=O)CSc1nc2cc3c(cc2cc1C)OCO3	0	27	?	0	55	0
Cc1ccc(-n2nc3c(N4CCCC(C(=O)NCc5ccccc5C)C4)nnc(C)c3c2C)cc1 (stereo not given)	-	-	-	-64	-	-
COc1cccc(N2CC(O)Cn3c2nc2c3c(=O)[nH]c(=O)n2C)c1 (stereo not given)	0	0	0	0	0	0
O=[N+]([O-])c1ccc(NC(=S)NCCc2ccc(Cl)cc2)cc1	1.85µM	0	?	-106.8	0	2.33µM
COc1cc(O)c(C(CCN2CCCCC2)c2cc(OC)c(OC)c(OC)c2)c(OC)c1 (stereo not given)	1.85µM	0	?	0	0	0.738µM
CCN(CC)S(=O)(=O)c1cccc(-c2cn3cccnc3n2)c1	14.7µM	0	0	0	0	4.15µM
Clc1ccc(-c2nc3cc(CN4CCCCC4)ccc3o2)cc1	0	36	?	0	54	0
COc1ccc2cc(-c3cc(C(=O)O)c4ccccc4n3)ccc2c1	0	0	0	-60.8	0	0
Cc1ccccc1OCc1nnc(SCC(=O)Nc2ccc3c(c2)oc2ccccc23)n1C	0	0	?	0	0	?
Nc1ccc(C(=O)N/N=C/c2c[nH]c3ccccc23)cc1	0	29.2	0	0	0	0
O=C(O)C1=C[C@H](c2ccc(F)cc2)C[C@H](OCc2ccc(CO)cc2)O1	0	0	0	0	0	0
SMILES	Pf growth 96h	Cycloheximide cs	HCV inhibitor	HCMV inh	Shiga inhibitor	Pf growth 48h
CCN(Cc1ccccc1)C(=O)c1cc(-c2ccccc2)n[nH]1	-	-	-	0	-	-
CCOC(=O)NN1C(=O)c2ccccc2NC1c1ccc(OC)c(OC)c1 (stereo not given)	?	0	0	?	0	0
COc1ccc(NC(=O)c2nn(C)c(=O)c3ccccc23)cc1S(=O)(=O)Nc1ccccc1Cl	0	0	13µM	0	0	0
COc1ccc(S(=O)(=O)NCc2cccnc2)cc1C	0	0	0	0	-	0
NC(=S)N/N=C/c1c[nH]c2ccccc12	0	0	?	0	0	0
Cc1ccc(NC(=O)c2ccccc2)cc1C	0	-	0	0	-	?
CC(=O)Nc1cccc(C(=O)N/N=C/c2cccnc2)c1	0	0	0	0	0	0
